Laboratory results from PubChem BioAssay (NCATS).
Some of the results follow. Records with an inconclusive call do not appear. Activity calls are given as the source filed them. Calls come from the whole dose curve; as a rule, active = well fitted inhibition curve with a large enough effect; inconclusive = small, poorly fitted or top-dose-only effect; inactive = no such curve, though single readings can be large or run the other way.

target: Phosphoglycerate kinase, glycosomal (Trypanosoma brucei brucei) (UniProt P07378); assay: qHTS for inhibitors of Phosphogylcerate Kinase: Hit Validation Screen (AID 686980); conditions: TbPGK coupled GAPDH assay, Kinase-Glo luminescence; note: nearly all actives have a fitted effect of over 65% in size
Sequence (P07378 whole entry, looked up): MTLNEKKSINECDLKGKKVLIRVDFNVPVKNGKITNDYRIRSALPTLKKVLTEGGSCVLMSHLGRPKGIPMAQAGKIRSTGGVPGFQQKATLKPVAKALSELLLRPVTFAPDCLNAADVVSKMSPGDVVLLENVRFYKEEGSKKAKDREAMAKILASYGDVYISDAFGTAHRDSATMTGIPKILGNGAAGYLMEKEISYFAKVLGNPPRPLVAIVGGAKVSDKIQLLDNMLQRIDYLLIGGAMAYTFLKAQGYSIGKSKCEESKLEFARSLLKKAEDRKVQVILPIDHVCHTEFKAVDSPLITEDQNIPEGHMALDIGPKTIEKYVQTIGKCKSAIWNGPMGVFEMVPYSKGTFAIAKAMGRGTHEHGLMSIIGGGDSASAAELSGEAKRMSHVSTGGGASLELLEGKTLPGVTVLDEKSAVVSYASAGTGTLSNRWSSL
Source text: Several species of the Trypanosomatidae family of parasitic protozoans cause a spectrum of diseases throughout the tropical and subtropical world. Sleeping sickness, caused by two subspecies of Trypanosoma brucei, is endemic to areas of sub-Saharan Africa, while Chagas disease, a manifestation of Trypanosoma cruzi infection, is prevalent throughout Central and South America. In addition, many species of Leishmania are responsible for a range of cutaneous and visceral diseases, causing ulcers, destructive lesions and kalaazar, a lethal infection of the viscera. Collectively, these organisms infect 30 million people worldwide (~500 million live in endemic areas), and account for ~130,000 deaths annually. Given their debilitating and prevalent nature, trypanosomatid parasites impose a heavy medical, economic and social burden on entire populations, primarily in the developing world. The problem is further exacerbated by the fact that existing treatments have progressed little in the past 50 years, and current drugs show high toxicity and poor efficacy. […] Blood-stream stages of T. brucei are entirely dependent on glycolysis as a source of ATP, and the tricarboxylic acid cycle and oxidative phosphorylation are both repressed. Glycolysis in axenically cultured T. cruzi, representing the intracellular pathogenic stage, is also essential for these parasites. […] Previous studies have shown that the glycolytic enzyme, phosphoglycerate kinase (PGK), is a viable target for drugs to kill these parasites. […] NIH Molecular Libraries Probe Production Network [MLPCN] NIH Chemical Genomics Center [NCGC] MLPCN Grant: R03 MH093212 PI Name: Malcolm Walkinshaw, University of Edinburgh
3ul of substrate/PGK buffer (columns 1,2,5-48) are dispensed into Greiner white solid bottom 1536-well assay plates; columns 3-4 receive only TEA buffer as 0x PGK controls. Compounds are then transferred via Kalypsys pin tool equipped with 1536-pin array (10nl slotted pins, V&P Scientific, San Diego, CA). Following addition of compound, 1ul of GAPDH (100nM final concentration, all columns) is added to initiate the reaction (this upstream coupling enzyme is necessary for in-well production of PGK substrate, 1,3-bisphosphoglycerate (1,3-BPG), which is unstable and not commercially available). The plates are then incubated at room temperature for 60 minutes. Kinase-Glo Plus reagent is added (2ul) and plates incubated for 10 minutes, before being transferred to a ViewLux high-throughput CCD imager (PerkinElmer) wherein single end-point measurements of luminescence are acquired using a clear filter. All reagents are diluted in an assay buffer consisting of 100mM TEA (pH 7.6), 5mM MgCl2 and 0.01% Tween-20.
Potency is the fitted concentration of half-maximal effect.

Potency, active:
Cc1nonc1C(=O)N/N=C/c1ccc(O)cc1 5.8 µM
COCCCn1c(Cc2csc(Nc3cccc(Cl)c3)n2)nnc1SCC(=O)OC1CCCCC1 9.19 µM
COc1ccc(Cl)cc1NC(=O)CCS(=O)(=O)c1ccc(Br)cc1 5.17 µM
O=C(CSc1nc2ccccc2c(=O)[nH]1)Nc1nc(-c2ccc(Br)cc2)cs1 4.11 µM
Cc1ccc(-c2nc(SCc3ccc(Br)cc3)n3[nH]c(=O)cc3n2)cc1 9.19 µM
C=CCn1c(C)cc(C2=NNC(=NCC)SC2)c1C 11.6 µM
O=C1/C(=C/c2cccs2)CCc2ccccc21 14.6 µM
Cc1c(CC(=O)N2CCN(C(=O)C3COc4ccccc4O3)CC2)c(=O)oc2c(O)c(O)ccc12 (configuration not stated) 2.59 µM
C=CC1=C(C(=O)O)N2C(=O)[C@@H](NC(=O)/C(=N/OCC(=O)O)c3csc(N)n3)[C@H]2SC1 0.116 µM
Cc1ccnc(NC(=O)c2ccoc2C)c1 14.6 µM
O=C(Oc1ccc(-c2nc(-c3ccccn3)no2)cc1)c1ccccc1 16.3 µM
Cc1ccc(C(=O)O)cc1-c1ccc(/C=C2\SC(=O)N(CC(=O)Nc3ccc4c(c3)OCO4)C2=O)o1 8.19 µM
